mHTT-CaM PPI inh – mutant huntingtin-calmodulin interaction inhibitors – biochemical, AlphaScreen, primary screen; AID 1671202, 2021; P42858; 190,000 compounds, 3.6% hits; inhibition, % at 15 µM; AlphaScreen His-mHTT/GST-CaM binding, luminescence;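 note: 0% = both proteins with DMSO and 100% = one protein alone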
Pf apPOL block – Pf-apPOL inhibitors, biochemical, fluorescence. Plasmodium falciparum apicoplast DNA polymerase (apPOL). Recombinant Pf-apPOL, molecular beacon fluorescence, 1.5 h. inhibition, % at 10 µM. 210,000 compounds, 0.25% hits. AID 1794808, 2022
Active calls of the source: *. Most compounds without a hit are left out; they make up all but 3.5% or so of the library. Cut-off read from the data, not from the text of the source: active = inhibition above about 50%; inactive = the rest.

How did O=C(CN1CCC2(CC1)N=C(c1cccc(F)c1)C(=O)N2)Nc1ccc(Cl)cc1 do in these assays?
mHTT-CaM PPI inh: 17; Pf apPOL block: 3

Results for Cc1ccc(NC2=C([N+](=O)[O-])CS(=O)(=O)C2)cc1 ?
mHTT-CaM PPI inh: -3; Pf apPOL block: -5

How did CN(C)c1ccc(/C=C/c2cc(C(F)(F)F)[nH]c(=O)n2)cc1 do in these assays?
mHTT-CaM PPI inh: 20; Pf apPOL block: -5

Results for O=C(c1ccc(Cl)cc1)N1N=C(c2ccccc2)CC1c1ccccc1[N+](=O)[O-] (centres undefined) ?
mHTT-CaM PPI inh: 26; Pf apPOL block: -4

What do the screens show for `CC(=O)N1CCCN(C2=Nc3ccc(C)cc3Oc3ccccc32)CC1`?
mHTT-CaM PPI inh: 54*; Pf apPOL block: -6

Results for CC(C)NC(=O)O[C@@H]1C[C@H]2C[C@@H]1[C@H]1CCCCN1C2=O ?
mHTT-CaM PPI inh: -1; Pf apPOL block: -2

What do the screens show for `Cc1ccnc(NC(c2ccsc2)c2ccc3cccnc3c2O)c1` (centres undefined)?
mHTT-CaM PPI inh: 100*; Pf apPOL block: -1

Results for Cc1cc(O)cc2c1C(=O)C(=Cc1ccc(Cl)cc1)O2 ?
mHTT-CaM PPI inh: 2; Pf apPOL block: -3

Results for Clc1ccc(C=Nc2c(-c3ccco3)nc3ccccn23)cc1 ?
mHTT-CaM PPI inh: 55*; Pf apPOL block: -2

What do the screens show for `O=[N+]([O-])c1cccc2c1NC(c1ccccc1Br)C1CC=CC21` (centres undefined)?
mHTT-CaM PPI inh: 63*; Pf apPOL block: -1

How did COc1ccc(/C=C2/CC(c3ccccc3)=CC2=O)cc1 do in these assays?
mHTT-CaM PPI inh: -1; Pf apPOL block: 2

How did CCOC(=O)C(=O)Nc1cc(C)nn1-c1nc2c(cnn2-c2cccc(C)c2C)c(=O)[nH]1 do in these assays?
mHTT-CaM PPI inh: -16; Pf apPOL block: -8

What do the screens show for `COc1ccc(OC)c(NC(=O)c2cc(S(=O)(=O)NCCc3ccccc3)ccc2F)c1`?
mHTT-CaM PPI inh: 80*; Pf apPOL block: 0

What do the screens show for `COc1ccc(C2=NOC(CN(C)C(=O)C(C)C)C2)cc1` (centres undefined)?
mHTT-CaM PPI inh: 5; Pf apPOL block: -7

What do the screens show for `Cc1cc(C2C(C#N)=C(N)N(c3ccccc3[N+](=O)[O-])C3=C2C(=O)CC(C)(C)C3)c(C)s1` (centres undefined)?
mHTT-CaM PPI inh: 48; Pf apPOL block: 0

Results for CC(C)Cc1nn2c(N)c(C=C3C=Nc4ccccc43)c(=O)nc2s1 ?
mHTT-CaM PPI inh: 11; Pf apPOL block: -15

How did Cc1ccc(-n2ccnc(NC(=O)c3ccccn3)c2=O)cc1C do in these assays?
mHTT-CaM PPI inh: 89*; Pf apPOL block: -16

Results for COc1cc(C=C2SC(=S)N(c3ccc(C(=O)O)c(O)c3)C2=O)cc(OC)c1OC ?
mHTT-CaM PPI inh: 1; Pf apPOL block: -7

How did COc1cccc(CNC(=O)c2c[nH]n3c(=O)c(Cc4ccc(C)cc4)c(C)nc23)c1 do in these assays?
mHTT-CaM PPI inh: 61*; Pf apPOL block: -17

What do the screens show for `CCN(CC)c1ncnc2sc(C(=O)Nc3cc(Cl)c(OC)cc3OC)c(C)c12`?
mHTT-CaM PPI inh: 0; Pf apPOL block: -8

What do the screens show for `O=[N+]([O-])c1ccc2c(c1)OC1(CCCC1)O2`?
mHTT-CaM PPI inh: -3; Pf apPOL block: -1

Results for CN(CC(=O)Nc1cccc(F)c1)S(=O)(=O)c1ccc2[nH]c3c(c2c1)CCCC3 ?
mHTT-CaM PPI inh: 42; Pf apPOL block: -1

What do the screens show for `O=C(Nc1ccc(Cl)cc1)c1cc(S(=O)(=O)NCc2ccccc2Cl)ccc1F`?
mHTT-CaM PPI inh: 5; Pf apPOL block: 84*

What do the screens show for `Cc1ccccc1NC(=O)COc1ccc(Cl)cc1`?
mHTT-CaM PPI inh: -10; Pf apPOL block: 35

How did Cc1nc2c(C(=O)N3CCCCC3)cnn2c(C)c1Cc1ccccc1Br do in these assays?
mHTT-CaM PPI inh: 41; Pf apPOL block: -9

How did CCC(=O)NC(c1ccccc1OC)c1cc([N+](=O)[O-])c2cccnc2c1O (centres undefined) do in these assays?
mHTT-CaM PPI inh: 100*; Pf apPOL block: -4

Results for COc1cc(C)ccc1OC(C)C(=O)Nc1ccc(-c2ccc3nncn3n2)cc1 (centres undefined) ?
mHTT-CaM PPI inh: 3; Pf apPOL block: -4

How did CCOc1cc(/C=C(\C#N)c2nc3ccc(C)cc3[nH]2)cc(Cl)c1O do in these assays?
mHTT-CaM PPI inh: 84*; Pf apPOL block: -3

Results for CCOc1ccccc1NC(=O)c1c(NCc2cccnc2)sc2c1CCCCC2 ?
mHTT-CaM PPI inh: 80*; Pf apPOL block: -17

How did COc1ccc(CNC(=O)CN2C(=O)C3CCCN3C(=O)c3cc(Cl)ccc32)cc1 (centres undefined) do in these assays?
mHTT-CaM PPI inh: 0; Pf apPOL block: -4

How did CC(=O)Nc1ccc2c(c1)CC(C(=O)NCc1ccccc1C)CO2 (centres undefined) do in these assays?
mHTT-CaM PPI inh: 9; Pf apPOL block: -4

What do the screens show for `CCN(CC)C(=NS(=O)(=O)c1ccc(C)cc1C)c1ccccc1`?
mHTT-CaM PPI inh: -1; Pf apPOL block: -3

How did CCCc1[nH]c(=S)[nH]c(=O)c1C do in these assays?
Pf apPOL block: -4

How did O=C(CCCNC(=O)c1nc2ccccc2s1)Nc1cccc2cccnc12 do in these assays?
mHTT-CaM PPI inh: -6; Pf apPOL block: 0

Results for C=CCn1c(N=Cc2ccc(N(C)C)cc2)nc2ccccc21 ?
mHTT-CaM PPI inh: 71*; Pf apPOL block: 3

How did COc1cc(Cl)c(C)cc1NC(=O)C1c2ccccc2C(=O)N2CCc3ccccc3C12 (centres undefined) do in these assays?
mHTT-CaM PPI inh: 54*; Pf apPOL block: -5

Results for Cc1ccc(CNC(=O)c2oc3ccc(S(=O)(=O)N4CCCCC4)cc3c2C)cc1 ?
mHTT-CaM PPI inh: -10; Pf apPOL block: -6

Results for COc1ccc(Cl)cc1C(=O)N1CCN(c2ccccc2F)CC1 ?
mHTT-CaM PPI inh: -1; Pf apPOL block: -11

Results for CC(NC1CSCC1O)=C1C(=O)CC2C1C2(C)C (centres undefined) ?
Pf apPOL block: -10

How did Cc1ccc(-n2c(SCC(=O)NCc3ccco3)nc3n[nH]c(C)c3c2=N)cc1C do in these assays?
mHTT-CaM PPI inh: 49; Pf apPOL block: 2

How did CCOC(=O)/C=C1\CN(Cc2ccc(OC)cc2)S(=O)(=O)c2ccc(C(F)(F)F)cc21 do in these assays?
mHTT-CaM PPI inh: 53*; Pf apPOL block: 78*

Results for CCNc1cc(N2CCCC(CCC(=O)Nc3cc(C)ccc3OC)C2)ncn1 (centres undefined) ?
mHTT-CaM PPI inh: 55*; Pf apPOL block: 1

How did O=C(Nc1nnc(COc2ccccc2)o1)c1ccccn1 do in these assays?
mHTT-CaM PPI inh: 0; Pf apPOL block: -9

Results for Cc1c(Cl)cccc1NC(=O)C1CC1c1ccccc1 (centres undefined) ?
mHTT-CaM PPI inh: -9; Pf apPOL block: -6

Source: PubChem BioAssay
